From the antibiotic and cytotoxicity screens of Wong et al. (2023)
In all, about 39,000 compounds went through this assay and about 3,300 (8.5%) were called active. Many of the other results were omitted from the sample, so actives are more common in it than they were.

test system: HepG2; test: cytotoxicity call (relative viability < 0.9); details: 10 µM

Row | SMILES | cytotoxicity call
1 | CC(C)C#Cc1cnc2c(c1)C(=O)N([C@@H](C)CO)C[C@H](C)[C@H](CN(C)S(=O)(=O)c1cn(C)cn1)O2 | inactive
2 | Cn1c(=O)c2c(nc(N(CCO)CCO)n2Cc2ccc(F)cc2)n(C)c1=O | inactive
3 | COC(=O)c1c2oc(c1C(=O)OC)C(=O)N[C@H](Cc1ccccc1)Cn1cc(nn1)CNC(=O)[C@@H](Cc1ccccc1)NC(=O)N[C@@H](CO)CC2 | inactive
4 | COc1ccc(NC(=O)N(C)C[C@H]2Oc3c(NC(=O)C4CCOCC4)cccc3C(=O)N([C@@H](C)CO)C[C@H]2C)cc1 | inactive
5 | C[C@H](CO)N1C[C@H](C)[C@H](CN(C)S(=O)(=O)c2ccc(C#N)cc2)Oc2ncc(-c3ccc(F)cc3)cc2C1=O | inactive
6 | COc1ccc(S(=O)(=O)N(C)C[C@H]2Oc3ncc(Br)cc3C(=O)N([C@@H](C)CO)C[C@@H]2C)cc1 | inactive
7 | CC(C)NC(=O)[C@@]1(c2ccc([N+](=O)[O-])cc2)CC(=O)N(CC23CC4CC(CC(C4)C2)C3)[C@@H]1c1ccc(CO)cc1I | active
8 | CSc1nc(C)cc(OCCO)n1 | inactive
9 | CO[C@@H]1CN(C)C(=O)c2ccc(NC(=O)C3CC3)cc2OC[C@H](C)N(C(=O)C2CCOCC2)C[C@H]1C | inactive
10 | C[C@@H]1CN([C@H](C)CO)C(=O)c2cc(NC(=O)NC3CCCCC3)ccc2O[C@H]1CN(C)S(=O)(=O)c1cn(C)cn1 | inactive
11 | CN(C)CC#Cc1ccc([C@@H]2[C@H]3CN(C(=O)c4cccnc4)CC(=O)N3[C@H]2CO)cc1 | inactive
12 | CC(C)NC(=O)Nc1ccc2c(c1)C(=O)N([C@H](C)CO)C[C@H](C)[C@H](CN(C)C(=O)Nc1ccccc1)OCCCC[C@H](C)O2 | inactive
13 | C[C@@H]1CN([C@@H](C)CO)C(=O)c2cc(-c3ccncc3)cnc2O[C@@H]1CN(C)S(=O)(=O)c1ccc(F)cc1 | inactive
14 | C[C@H]1CCCCO[C@H](CN(C)CC2CCCCC2)[C@@H](C)CN([C@@H](C)CO)C(=O)c2cc(NC(=O)NC3CCCCC3)ccc2O1 | active
15 | C[C@H]1CCCCO[C@@H](CN(C)C(=O)c2ccncc2)[C@@H](C)CN([C@@H](C)CO)C(=O)c2cc(NS(=O)(=O)c3ccc(Cl)cc3)ccc2O1 | inactive
16 | C[C@H](CO)N1C[C@H](C)[C@H](CN(C)Cc2ccccc2C(F)(F)F)OCc2ccccc2-c2c(n(C)c3ccccc23)C1=O | inactive
17 | C[C@H]1CCCCO[C@H](CN(C)S(=O)(=O)c2cccs2)[C@@H](C)CN([C@@H](C)CO)C(=O)c2cc(NS(C)(=O)=O)ccc2O1 | inactive
18 | COc1ccc(CNC(=O)C[C@H]2CC[C@@H]3[C@H](COc4ccc(NC(=O)C(C)C)cc4C(=O)N3C)O2)cc1 | inactive
19 | C[C@@H]1CN([C@@H](C)CO)C(=O)CCCn2nncc2CO[C@@H]1CN(C)C(=O)C1CC1 | inactive
20 | CN1C(=O)/C(=C(/C#N)C(N)=O)c2ccccc21 | inactive
21 | COCC#Cc1cnc2c(c1)C(=O)N([C@@H](C)CO)C[C@H](C)[C@@H](CN(C)S(=O)(=O)c1cn(C)cn1)O2 | active
22 | Cc1ncc(CO)c(CO)c1O | inactive
23 | COc1ccc(S(=O)(=O)N(C)C[C@H]2OCCCC[C@H](C)Oc3ccc(NC(=O)Nc4ccc5c(c4)OCO5)cc3C(=O)N([C@H](C)CO)C[C@@H]2C)cc1 | inactive
24 | COc1ccc(CN(C)C[C@H]2OCCCC[C@H](C)Oc3ccc(NC(=O)Nc4ccc5c(c4)OCO5)cc3C(=O)N([C@@H](C)CO)C[C@@H]2C)cc1 | active
25 | Nc1cc([N+](=O)[O-])ccc1C(=O)O | inactive
26 | O[C@@H]1[C@@H](O)[C@H](Nc2ccccc2)OC[C@H]1O | inactive

Row | SMILES | cytotoxicity call
27 | O=C1CN(/N=C/c2ccc([N+](=O)[O-])o2)C(=O)N1 | active
28 | COc1ccc(CN(C)C[C@H]2Oc3ccc(NC(=O)Nc4ccc(C(F)(F)F)cc4)cc3CC(=O)N([C@@H](C)CO)C[C@@H]2C)cc1 | active
29 | C=CC[C@H](CC(=O)N(CCO)Cc1ccccc1)C(=O)N[C@@H](COC(=O)[C@H](CC=C)CC(=O)OC(C)(C)C)Cc1c[nH]c2ccccc12 | inactive
30 | Cc1noc(C)c1S(=O)(=O)Nc1ccc2c(c1)C(=O)N([C@H](C)CO)C[C@@H](C)[C@@H](CN(C)Cc1ccc3c(c1)OCO3)O2 | inactive
31 | NC(=O)c1cc(S(=O)(=O)N2CCOCC2)ccc1F | active
32 | C[C@@H]1CCCCO[C@@H](CN(C)Cc2ccc(C(F)(F)F)cc2)[C@@H](C)CN([C@@H](C)CO)C(=O)c2cc(NC(=O)Nc3ccc4c(c3)OCO4)ccc2O1 | inactive
33 | C[C@H]1CN([C@@H](C)CO)C(=O)c2cccc(NC(=O)C3CCOCC3)c2O[C@H]1CN(C)Cc1ccncc1 | inactive
34 | C[C@H](CO)N1C[C@H](C)[C@@H](CN(C)Cc2ccc(-c3ccccc3)cc2)Oc2ccc(NC(=O)Nc3ccc(C(F)(F)F)cc3)cc2CC1=O | active
35 | C[C@@H]1CN([C@H](C)CO)S(=O)(=O)c2ccc(C#CC3CC3)cc2O[C@H]1CN(C)Cc1cccc(F)c1 | inactive
36 | COc1ccc(NC(=O)N(C)C[C@H]2Oc3ccc(NC(=O)CCN4CCOCC4)cc3C(=O)N([C@@H](C)CO)C[C@H]2C)cc1 | inactive
37 | C[C@H](CO)N1C[C@H](C)[C@H](CN(C)Cc2ccc(C(F)(F)F)cc2)Oc2ccc(NS(=O)(=O)c3ccc(Cl)cc3)cc2CC1=O | active
38 | C[C@@H]1CN([C@H](C)CO)C(=O)c2cc(NC(=O)Cc3ccccc3)ccc2O[C@H]1CN(C)Cc1ccc(Oc2ccccc2)cc1 | active
39 | C[C@@H]1CN([C@H](C)CO)C(=O)c2cc(NS(=O)(=O)c3ccc(Cl)cc3)ccc2O[C@@H](C)CCCCO[C@@H]1CN(C)CC1CCCCC1 | active
40 | Cc1noc(C)c1S(=O)(=O)Nc1ccc2c(c1)CC(=O)N([C@H](C)CO)C[C@H](C)[C@@H](CN(C)Cc1ccc(Oc3ccccc3)cc1)O2 | active
41 | O=C(C[C@H]1CC[C@@H]2[C@H](COC[C@H](O)CN2C(=O)c2cnccn2)O1)N1CCN(c2ccccc2)CC1 | inactive
42 | C[C@H]1CCCCO[C@H](CN(C)C(=O)Nc2ccccc2)[C@@H](C)CN([C@@H](C)CO)C(=O)c2cc(NC(=O)Nc3ccc(F)cc3)ccc2O1 | active
43 | O=C(C[C@@H]1CC[C@@H]2[C@H](COC[C@H](O)CN2C(=O)Nc2ccc(Cl)c(Cl)c2)O1)NCc1ccc(Cl)c(Cl)c1 | inactive
44 | O=C1c2ccccc2-c2nc(-c3ccccc3)cc3cccc1c23 | inactive
45 | Cc1ccc(S(=O)(=O)N2C[C@@H](O)COC[C@H]3O[C@H](CC(=O)N[C@@H]4CCN(Cc5ccccc5)C4)CC[C@@H]32)cc1 | inactive
46 | C[C@H]1CCCCO[C@@H](CN(C)Cc2ccc(C(F)(F)F)cc2)[C@@H](C)CN([C@@H](C)CO)C(=O)c2cc(NS(=O)(=O)c3ccc(F)cc3)ccc2O1 | inactive
47 | CCCCCCCCCCCCCCCC(=O)CCO | inactive
48 | Cc1ccc(S(=O)(=O)N(C)C[C@@H]2Oc3c(NC(=O)Nc4ccc(C(F)(F)F)cc4)cccc3C(=O)N([C@@H](C)CO)C[C@H]2C)cc1 | inactive
49 | Cc1ccc(S(=O)(=O)N(C)C[C@@H]2Oc3c(NC(=O)c4cc(C)nn4C)cccc3C(=O)N([C@@H](C)CO)C[C@@H]2C)cc1 | inactive
50 | CCOC(=O)CCCCCC(=O)Nc1ccc2c(c1)C(=O)N([C@H](C)CO)C[C@@H](C)[C@@H](CN(C)S(=O)(=O)c1ccc(C)cc1)OCCCC[C@H](C)O2 | inactive
51 | CCOC(=O)c1c(C)cc(O)cc1O | inactive
52 | C[C@@H]1CCCCO[C@H](CN(C)Cc2ccc(Cl)c(Cl)c2)[C@@H](C)CN([C@H](C)CO)C(=O)c2cc(NC(=O)C3CCCCC3)ccc2O1 | inactive
